Whole data set: some 18,000 sequences, median “log2 normalized intensity” near 0.36, cut for the highest 2% near 7.3. The list comes from a sample in which the highest values are over-represented; it also holds similar and randomly drawn sequences.

The target in this assay is T1, HNF4alpha8 (COS-7 nuclear extract) (Homo sapiens, UniProt P41235-5 1-452).
T1 sequence: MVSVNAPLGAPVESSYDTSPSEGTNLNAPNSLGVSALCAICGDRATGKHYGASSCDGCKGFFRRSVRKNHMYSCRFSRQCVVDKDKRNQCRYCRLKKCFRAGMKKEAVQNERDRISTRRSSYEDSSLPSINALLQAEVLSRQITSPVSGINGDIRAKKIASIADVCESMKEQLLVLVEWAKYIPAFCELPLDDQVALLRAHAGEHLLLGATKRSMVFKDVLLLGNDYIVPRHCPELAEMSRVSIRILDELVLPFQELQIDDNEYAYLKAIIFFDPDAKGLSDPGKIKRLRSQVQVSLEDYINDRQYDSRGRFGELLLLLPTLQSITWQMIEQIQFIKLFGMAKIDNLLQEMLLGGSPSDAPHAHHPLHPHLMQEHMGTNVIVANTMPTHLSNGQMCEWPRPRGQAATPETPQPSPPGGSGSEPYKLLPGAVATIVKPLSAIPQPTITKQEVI
Nature of the assay: protein-binding microarray; COS-7 nuclear extract on double-stranded Agilent 4x180k PBM; binding buffer, salt, pH and temperature not given in the material; high values mean tight binding. Particulars: chain copies: 2; label: 3' end of strand 1 on the slide; dsDNA, one strand shown. The procedure, abridged: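 The binding signal is Agilent software's gProcessedSignal after background correction and normalization. Arrays were a custom Agilent SurePrint G3 4x180k design of double-stranded ~60-nt oligonucleotides with ~44,000 test sequences in quadruplicate, probed with nuclear extracts of COS-7 cells transiently expressing a human HNF4α isoform. Scans were made at 2-µm resolution on an Agilent G2565CA scanner.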
Consider “GAGACAACTGCAACAGGAGGACCTCTGGATGCCTAGGGAGATTAGAGTATCGGTCGA”, for which the binding signal amounted to -0.854 log2 normalized intensity.

“CTGCCCTTTGGAACCTGCCCTCTGTCCCATGCCTAGGGAGATTAGAGTATCGGTCGA”: the binding signal stood at 4.63 log2 normalized intensity.

On to “TAAGTCACTGGGCTGATGACCTTTGACTGAGCCTAGGGAGATTAGAGTATCGGTCGA”, for which the binding signal came out at 7.85 log2 normalized intensity.

As to “TGAATTCTGCAGCAGATGGCCAGCCTTTGGGCCTAGGGAGATTAGAGTATCGGTCGA”, the binding signal worked out at -0.939 log2 normalized intensity.

As to “ATTCCAGTGTTTCAAAGGAGTGTCTTTCTCGCCTAGGGAGATTAGAGTATCGGTCGA”, the binding signal was determined as 1.51 log2 normalized intensity.

For “TTGACCTTTATACCTGTACGTTACTCTGTAGCCTAGGGAGATTAGAGTATCGGTCGA”, the binding signal was found to be 4.37 log2 normalized intensity.

“GTAACCTTTGCCCCCCAAGTTGAAGCCATCGCCTAGGGAGATTAGAGTATCGGTCGA”: the binding signal amounted to 5.74 log2 normalized intensity.

“TGCCAGCCCCGAGATAACCCCTCTCCAAGCGCCTAGGGAGATTAGAGTATCGGTCGA”: the binding signal stood at 4.43 log2 normalized intensity.

In the case of “GTTAAGTGAGTGGACTTTGGTCCTGGTCAGGCCTAGGGAGATTAGAGTATCGGTCGA”, the binding signal is 7.53 log2 normalized intensity.

Turning to “TGCCATGATAAGCAGTGTGGACTTTTTCCTGCCTAGGGAGATTAGAGTATCGGTCGA”, the binding signal was 3.69 log2 normalized intensity.

For “TGGACCATTGCTGACCTTGCCTCTGTGCTCGCCTAGGGAGATTAGAGTATCGGTCGA”, the binding signal was 1.8 log2 normalized intensity.

On to “TGACAAGCAAACACAAACTATGACCTTTGAGCCTAGGGAGATTAGAGTATCGGTCGA”, for which the binding signal amounted to 9.22 log2 normalized intensity.

Take “TGCACTTTGACCGCTCATTTGATCCTCACAGCCTAGGGAGATTAGAGTATCGGTCGA”: the binding signal is 4.61 log2 normalized intensity.

As to “ACTTCTGAGTTTTATCAGCTTCCCTGAGATGCCTAGGGAGATTAGAGTATCGGTCGA”, the binding signal was -0.495 log2 normalized intensity.

For “GTGACGGAGGTGACCTTTGGTTGTCCTTACGCCTAGGGAGATTAGAGTATCGGTCGA”, the binding signal is 4.94 log2 normalized intensity.

For “CTCATTCCTATTCGGTGCTGACCTTTGTTCGCCTAGGGAGATTAGAGTATCGGTCGA”, the binding signal is 8.62 log2 normalized intensity.

Regarding “ATGGAAGGACCTTGGACTGAAGACTGGAACGCCTAGGGAGATTAGAGTATCGGTCGA”, the binding signal was found to be 3.17 log2 normalized intensity.

As for “ATTGCCGACCTCATGAGTAGAGAGCAATCAGCCTAGGGAGATTAGAGTATCGGTCGA”, the binding signal came to -0.943 log2 normalized intensity.

For “GTAGAGACCTGTCTTCCTGGTGACCTTTGTGCCTAGGGAGATTAGAGTATCGGTCGA”, the binding signal worked out at 7.95 log2 normalized intensity.

As to “CAATCCTGGAGAAGGAGCACCAATGACCTTGCCTAGGGAGATTAGAGTATCGGTCGA”, the binding signal is 4.02 log2 normalized intensity.

Regarding “TAGGTACTATTATTAGAGTCCCTTTTTTAGGCCTAGGGAGATTAGAGTATCGGTCGA”, the binding signal came out at 0.509 log2 normalized intensity.

Turning to “TGCCCTTTGGCCCCCAGAGCCCCGTGTCTCGCCTAGGGAGATTAGAGTATCGGTCGA”, the binding signal is 5.63 log2 normalized intensity.

As for “CAGCTGTTATCTCTTTTGTGATAGAATGAAGCCTAGGGAGATTAGAGTATCGGTCGA”, the binding signal turned out to be 1.89 log2 normalized intensity.

With “AATTCCAGTTTGGACTTTGATCCTGATGACGCCTAGGGAGATTAGAGTATCGGTCGA”, the binding signal is 10 log2 normalized intensity.

For “AGTCTCAAAGGTCAGATGACAGAATTGGTCGCCTAGGGAGATTAGAGTATCGGTCGA”, the binding signal amounted to 4.15 log2 normalized intensity.

As for “GCGGCATTCCTGTCAAAATCTGATCTTTCCGCCTAGGGAGATTAGAGTATCGGTCGA”, the binding signal was found to be 1.47 log2 normalized intensity.

On to “TTCCGCGGACGTGTTCCCACAGTGCCCTCTGCCTAGGGAGATTAGAGTATCGGTCGA”, for which the binding signal amounted to 3.77 log2 normalized intensity.

In the case of “AGGAGATGTGGTGGACTTTAACGACCTTTGGCCTAGGGAGATTAGAGTATCGGTCGA”, the binding signal turned out to be 5.28 log2 normalized intensity.

In the case of “GCTCTAGACATCGACCTTTGTGGGCTTCAGGCCTAGGGAGATTAGAGTATCGGTCGA”, the binding signal came to 3.19 log2 normalized intensity.

Consider “CCTGTCTGACAGGATGAATTTATTGCCCTCGCCTAGGGAGATTAGAGTATCGGTCGA”, for which the binding signal was found to be 3.21 log2 normalized intensity.

Regarding “CCGTCTCTCACCAAATCCCTGCCCACATCCGCCTAGGGAGATTAGAGTATCGGTCGA”, the binding signal is 2.23 log2 normalized intensity.

For the sequence “TTAGCTATTTGACCTTCGGCCTCAATTATAGCCTAGGGAGATTAGAGTATCGGTCGA”, the binding signal was determined as 7.29 log2 normalized intensity.

On to “TAGGAGACTGTCTTAGGAAAGAACAGGTCAGCCTAGGGAGATTAGAGTATCGGTCGA”, for which the binding signal came to 0.841 log2 normalized intensity.

For the sequence “GTGAGTGGACTTTGGTCCTGGTCAGACTTGGCCTAGGGAGATTAGAGTATCGGTCGA”, the binding signal stood at 6.78 log2 normalized intensity.

With “CCCCCACTGCCTGACCCCAAGTAATAGCCGGCCTAGGGAGATTAGAGTATCGGTCGA”, the binding signal was found to be 5.69 log2 normalized intensity.

On to “AGCAATGTTTCTTGTCCAGGGACTTTGAACGCCTAGGGAGATTAGAGTATCGGTCGA”, for which the binding signal was 6.55 log2 normalized intensity.

For the sequence “AGACTCAGCATGTCTTCTGACCTTTGGCAAGCCTAGGGAGATTAGAGTATCGGTCGA”, the binding signal amounted to 6.98 log2 normalized intensity.

Regarding “GAGGCTGAAGTGAAGTTACAAAGGTCACACGCCTAGGGAGATTAGAGTATCGGTCGA”, the binding signal was 6.46 log2 normalized intensity.

As for “TTCAAAGGACAGACTTTGGACCTGGCCCTCGCCTAGGGAGATTAGAGTATCGGTCGA”, the binding signal was 6.56 log2 normalized intensity.

Turning to “CAACCTCTCCAATGCTATGCTTTTATTTAAGCCTAGGGAGATTAGAGTATCGGTCGA”, the binding signal came out at -0.995 log2 normalized intensity.

Turning to “GCCACATCCTGTCTCCTTTAACCTTCATTCGCCTAGGGAGATTAGAGTATCGGTCGA”, the binding signal is 1.97 log2 normalized intensity.

As to “TATAGTTTATCTACCTTTGTACCTTTAGTAGCCTAGGGAGATTAGAGTATCGGTCGA”, the binding signal was determined as 4.65 log2 normalized intensity.

(Values after PMC10726135, “HNF4α isoforms regulate the circadian balance between carbohydrate and lipid metabolism in the liver”.)
